Rows were chosen to be rich in hits. Some 19% of all compounds tested hit in one or more screens of this group.
DT40 TDP1 no CPT = qHTS for Inhibitors of human tyrosyl-DNA phosphodiesterase 1 (TDP1): qHTS in cells in absence of CPT | DT40 Tdp1-/- hTDP1 cells, no CPT, ATP luminescence, 48 h | AID 686978, 2013 | Potency, µM (series often up to 46.2 µM), for the others: at the highest dose activity change, negative = growth inhibition, hits mostly inhibitors | hit rate 15% among 420,000; further: potency means the concentration at half of the fitted maximal effect; nearly all actives have a fitted effect of over 55% in size
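Seeded 400 DT40-hTDP1 cells/well (vehicle DMSO, no 20 nM CPT); pinned compounds; ≥48 hr at 37 °C; CellTiter-Glo luminescence as viability measure.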
HT1080-NT tox = kills 2HG-producing HT-1080-NT fibrosarcoma cells | hit rate 1.6% among 360,000 | Potency, µM (titrated, usually from 46.1 µM), inactives show at the top dose activity, negative = less viability, usual class: cytotoxic | HT-1080-NT fibrosarcoma viability, CellTiter-Glo ATP luminescence, 48 h;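 further: NT is the 2HG producing partner of a matched IDH1 knockdown line; potency means the concentration at half of the fitted maximal effect; 0% = DMSO-treated cells and -100% = media-only wells without cells; nearly all actives have a fitted effect of over 55% in size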
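HT-1080-NT fibrosarcoma cells (2HG-overproducing), 750 cells/well in RPMI with 5% FBS, dosed after 2 h and incubated 48 h at 37C. CellTiter-Glo luminescence normalized to DMSO and no-cell wells; concentration-response curves fitted and classed.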
HT1080 IDH1KD tx = HT-1080 IDH1 knockdown cell toxicity (counter line) | HT-1080 IDH1 knockdown viability, ATP luminescence, 48 h | Potency, µM (doses to about 46.1 µM), for the others: top-dose activity, negative = toxicity, hits mostly cytotoxic | hit rate 2% among 360,000;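 further: potency means the concentration at half of the fitted maximal effect; 0% = DMSO wells and -100% = cell-free medium wells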
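CellTiter-Glo luminescence after 48 h compound exposure at 37 degrees C of IDH1-knockdown HT-1080 cells in 5% FBS RPMI. %Activity scaled between DMSO wells and cell-free media wells, with curves fitted and assigned curve classes.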
TDP1 cell CPT = growth inhibition of DT40 Tdp1-/-;hTDP1 cells with camptothecin (screen for TDP1 inhibitors) | chicken DT40 Tdp1-/-;hTDP1 cells + 20 nM CPT, ATP luminescence, 48 h | Potency, µM (series often up to 46.2 µM), for the others: at the top dose activity change, negative = growth inhibition, actives largely listed as inhibitors | hit rate 12% among 420,000 | AID 686979; further: potency means the concentration at half of the fitted maximal effect; nearly all actives have a fitted effect of over 55% in size
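Chicken DT40 Tdp1-/- cells complemented with human TDP1, 400 cells/well, exposed to compounds plus 20 nM camptothecin for at least 48 h at 37 C; viability read as ATP content by CellTiter-Glo luminescence.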
IL-1B inflam inh = inflammasome signaling inhibition, IL-1 beta readout. THP-1 LPS/ATP IL-1B secretion, AlphaLISA, 16 h; active compounds read low. hit rate 4.7% among 360,000. activity change, % at 57.5 µM; in the data active means activity change below about -50%; inconclusive means mostly about -30% to -49%
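Secreted IL-1B measured by AlphaLISA bead assay after 16 h compound exposure of THP-1 cells; compounds (final up to 57.5 uM) added 1 h before LPS (250 ng/mL) and ATP (1.25 mM) stimulation; lower signal means less secretion.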
Starred values were filed as active, the others as inactive; ? = inconclusive; / = no result shown; [ ] = dose if it differs, or a comment. Unless noted, the call rests on the fitted dose curve; in most records, active means well fitted curve in the direction sought with a large enough effect; inconclusive means small, poorly fitted or top-dose-only effect, or another doubt; inactive means no such curve, though single readings can be large; an effect the other way counts as inactive or inconclusive. Unless noted, on the % scale 0 is the no-effect control and ±100 the full control effect.

SMILES	DT40 TDP1 no CPT	HT1080-NT tox	HT1080 IDH1KD tx	TDP1 cell CPT	IL-1B inflam inh
O=C1NC[C@H](c2ccccc2)OC(=O)[C@H](Cc2ccc(F)cc2)CC/C=C/C[C@H]1CC(=O)N(CCO)Cc1ccccc1	?	25.9µM*	/	25.9µM*	?
CN(C)S(=O)(=O)c1ccc(Cl)c(C(=O)Nc2ccc(S(=O)(=O)N3CCOCC3)cc2)c1	9.2µM*	0.4%	0.3%	10.3µM*	8.0
O=C(c1ccc(-c2cc3ccccc3oc2=O)cc1)N1CCN(c2ccc(Cl)cc2[N+](=O)[O-])CC1	?	2.3%	-0.6%	?	-12.8
O=C(N/N=C/c1cccc2cccnc12)c1ccccc1O	4.11µM*	?	?	5.17µM*	227.7
COc1cccc(C(=O)Nc2ccc(-c3nc4ccccc4o3)c(O)c2)c1	16.4µM*	?	?	18.4µM*	-5.1
O=C(NNc1c2ccccc2nc2ccccc12)c1cccc(O)c1	11.6µM*	-9.9%	-0.2%	?	-79.7*
O=C(NCc1ccco1)c1ccc(-c2cccc(Cl)c2)o1	-15.4%	-2.4%	-19.4%	17.9%	-27.3
COc1cccc(CC2(CO)CCCN(Cc3ccccc3-c3ccco3)C2)c1 (configuration not stated)	?	?	?	?	19.5
Cc1ccc(Cl)c2c1NC(=O)C2=O	?	-6.2%	0.1%	?	12.3
ON=C1c2ccccc2-c2ccc(F)cc21	18.4µM*	1.2%	-0.9%	?	-12.0
NS(=O)(=O)c1ccc(NC(=S)Nc2ccc(C(=O)N3CCCCC3)cc2)cc1	-29.4%	2.5%	7.8%	-6.0%	25.5
NC1=NC2=C(CCCC2)C2(CCCCC2)S1	?	?	?	?	-65.1*
O=C(NCC(=O)N1CCCCCCC1)c1cccc([N+](=O)[O-])c1	-2.2%	-3.4%	-3.0%	?	22.3
CCOc1ccc(C2CC(=O)NC3=C2C(=O)CCC3)cc1 (configuration not stated)	8.8%	8.1%	6.4%	-0.4%	-16.1
CC(=O)O[C@@H]1C[C@H]2C(C)=C[C@H]3OC(=O)[C@@H](C)[C@H]3C[C@H]2[C@]1(C)O	2.5%	11.1%	11.1%	20.0%	17.2
Cc1ccccc1/C=N/Nc1nc2ccccc2[nH]1	?	-20.5%	-13.8%	?	-68.4*
Cc1ccc(S(=O)(=O)N2CCN(C(=O)C3CCN(C(=O)c4ccc(F)cc4)CC3)CC2)c(C)c1	10.3µM*	-15.2%	-13.6%	?	-7.4
COc1ccc(-c2nc(-c3ccccc3)ncc2S(C)(=O)=O)cc1	?	11.7%	0.9%	?	16.8
CCCCN1C(=N)N([C@@H](C)CN2CCC[C@H]2CN2C(N)=NC[C@H]2CC(C)C)C[C@H]1[C@H](C)CC	16.4µM*	7.2%	0.6%	23.1µM*	0.0
CCCS(=O)(=O)NC(=O)C1(C)CCN(C(=O)c2cccs2)C1 (configuration not stated)	-2.0%	14.1%	9.7%	-6.7%	6.5
CC(C)C[C@H](N)c1cn([C@@H](Cc2ccc(O)cc2)C(=O)N2CCNCC2)nn1	-0.3%	0.5%	6.8%	5.8%	19.0
COc1ccccc1OCc1nnc(SCC(=O)Nc2nnc(C3CC3)s2)n1C	?	-0.6%	0.0%	-24.3%	6.8
O=C1CCN(Cc2ccc(Br)cc2)CCN1[C@H](CO)Cc1ccccc1	?	5.6%	-0.2%	20µM*	-2.0
COc1ccc(S(=O)(=O)c2cc(NS(=O)(=O)c3ccc(Cl)cc3)c(C)c(C)c2O)cc1	16.4µM*	/	/	-19.0%	/
CCOC(=O)C1=C(C)N=c2s/c(=C3/C(=O)Nc4ccccc43)c(=O)n2C1c1ccc(C)cc1 (configuration not stated)	23.1µM*	-15.9%	-10.7%	25.9µM*	59.5
Cc1ccc(CSC2=Nc3ccccc3C3=NC(CCC(=O)NC4CCCCC4)C(=O)N23)cc1 (configuration not stated)	?	/	/	23.1µM*	/
O=C(Nc1ccc(Cl)cc1)N1CCN(c2ncccn2)CC1	3.7%	6.9%	7.1%	-11.9%	0.7
OCCN1CCN(c2nccn3ccnc23)CC1	-2.1%	11.1%	0.0%	2.3%	7.9
